Source: PubChem BioAssay (Sanford-Burnham Center for Chemical Genomics)
In the library only some 4% were active in any assay of this set; here they are far more common.
TIM10 inh – inhibits growth of TIM10 yeast strain; inhibition, % at 10 µM; 1.4% of 330,000 active; S. cerevisiae TIM10 strain growth, BacTiter-Glo luminescence, 24 h; AID 463195;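 active means inhibition of 40% or more at the single tested concentration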;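 further: wild-type TIM10 isogenic control strain grown at permissive 25 °C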
NLRP3 yeast inh – blocks the NALP3 inflammasome reconstituted in yeast; Yeast reconstituted NLRP3/ASC/caspase-1, beta-gal luminescence, 24 h; inhibition, % at 10 µM; 0.39% of 330,000 active;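 active means inhibition of 50% or more; inactive means inhibition below 50%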;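 further: plate controls were induced DMSO wells for no effect and uninduced yeast grown without galactose for full effect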
tim23-1 inh – growth inhibitors of tim23-1 mutant yeast. S. cerevisiae tim23-1 growth, BacTiter-Glo luminescence, 24 h. inhibition, % at 20 µM. 1.3% of 330,000 active;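 active means growth inhibition of the mutant yeast at or above 50%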;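 further: temperature-sensitive mutant grown at 25 °C; plate controls were DMSO-treated mutant yeast for no effect and medium wells lacking yeast for full effect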
NALP1 inh – NALP1 inhibition. S. cerevisiae NALP1/ASC/caspase-1 growth, X-gal OD620, 72 h. inhibition, % at 10 µM. 0.61% of 280,000 active. AID 2071; in the data active means inhibition mostly above about 24%, no sharp cut-off; inactive means mostly below about 32%
tim10-1 inh – inhibits growth of tim10-1 mutant yeast; S. cerevisiae tim10-1 ts strain growth, BacTiter-Glo, 24 h; inhibition, % at 20 µM; 2.2% of 330,000 active; AID 463190;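 active means inhibition of at least 40%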;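 further: mutant grown at 25 °C; 0% = DMSO wells with yeast and 100% = wells holding no yeast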
tim10-1 conf – tim10-1 yeast growth inhibition, confirmed; S. cerevisiae tim10-1 ts strain growth, BacTiter-Glo, 24 h; inhibition, % at 20 µM; AID 463213; 56% of 7,400 active; shares compounds with tim10-1 inh;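 active means inhibition of yeast growth at or above a set limit in either of two repeat tests at 20 µM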;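 further: tim10-1 mutant grown at permissive 25 °C to find synthetic lethal compounds; 0% = DMSO yeast wells and 100% = medium wells without yeast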
An asterisk follows results filed as active; / = no result shown.

SMILES	TIM10 inh	NLRP3 yeast inh	tim23-1 inh	NALP1 inh	tim10-1 inh	tim10-1 conf
O=C(Cc1ccc([N+](=O)[O-])cc1)N/N=C/c1ccccc1F	6	10	13	4	0	/
CC1(C)CC(=O)c2c(O)cc(OCC(=O)N3CCN(c4ccc(F)cc4)CC3)cc2O1	19	8	34	22	8	/
COc1cc(SC)ccc1C(=O)Nc1ccc(Br)cn1	-9	15	0	10	7	/
CCC1CCCCN1C(=O)c1ccc([N+](=O)[O-])o1 (stereo not given)	38	28	44	6	54*	35*
OCCN1CCN(CCCN2c3ccccc3Sc3ccc(Cl)cc32)CC1	19	14	-1	32	43*	28
CCOC(=O)c1c(-c2ccccc2)csc1NC(=S)NC	19	39	27	8	42*	38*
Cc1cc(OCC(=O)NCc2ccccn2)c2c(C)cc(=O)oc2c1	10	17	15	8	15	/
CN(C)S(=O)(=O)c1cccc(NC(=S)NN=C(Cc2ccccc2)Cc2ccccc2)c1	22	10	41	12	44*	22
CCN(c1ccc(OC)cc1)S(=O)(=O)c1ccc(-c2ccc(=O)[nH]n2)o1	-25	2	-13	-4	-51	/
COc1c(C)cc(C(=O)C2CCCN(C(=O)CCc3scnc3C)C2)cc1C (stereo not given)	6	9	16	-10	19	/
Cc1cc(/C=N/NC(=O)Cn2c3ccccc3c(=O)c3ccccc32)c(C)n1-c1ccc(Cl)cc1	/	/	/	20	/	/
CCCc1nnc(NC(=O)c2nc(S(=O)(=O)Cc3cccc(C)c3)ncc2Cl)s1	7	5	6	-24	23	/
Cc1cc(Nc2ccccc2Cl)nc(-c2ccccc2O)n1	21	8	32	1	53*	41*
C=CCc1c(C)nc(-c2ccccc2)nc1N/N=C/c1ccccc1	33	14	36	7	46*	32*
O=C(NC(=S)Nc1ccccc1N1CCCC1)c1ccc(F)cc1	14	-27	12	3	41*	28
Cc1cc(C)n(CC(O)Cn2c3ccc(Br)cc3c3cc(Br)ccc32)c(=O)n1 (stereo not given)	23	7	46	-6	56*	52*
Cc1ccc(C2(C(=O)N3CCC(n4nc(-c5ccccc5)oc4=O)CC3)CC2)cc1	31	14	31	6	20	/
Cc1cc(=O)oc2cc(OCc3nnc(-c4ccccc4Br)o3)ccc12	25	27	18	9	44*	21
Cc1cc2c(cc1C)C(c1ccccc1F)CC(=O)N2 (stereo not given)	17	9	10	13	23	/
COc1ccc(C2=NN(C(=O)CCC(=O)O)C(c3ccccc3F)C2)cc1 (stereo not given)	-3	13	9	19	8	/
Cc1ccc(NC(=O)c2ccccc2NC(=O)Cc2ccccc2)cc1	30	21	32	38	44*	21
O=[N+]([O-])CC(c1ccccc1)P(=O)(c1ccccc1)c1ccccc1 (stereo not given)	0	-2	28	-8	41*	14
O=C1c2cccc3cccc(c23)C(=O)N1CC1CCN(CC(O)COc2ccc3ccccc3c2)CC1 (stereo not given)	37	24	-73	/	-91	/
O=C(N/N=C/C=C/c1ccc([N+](=O)[O-])cc1)C1COc2ccccc2O1 (stereo not given)	19	24	35	21	51*	37*
CSc1nnc(C)c(=O)n1COC(=O)c1ccc(S(=O)(=O)N(C)C)cc1	-3	21	3	30	-2	/
SMILES	TIM10 inh	NLRP3 yeast inh	tim23-1 inh	NALP1 inh	tim10-1 inh	tim10-1 conf
COc1ccccc1-c1cc(C(=O)NCc2ccccc2)no1	27	18	41	-1	44*	26
Cc1noc(C)c1NC(=O)N(C)C[C@H]1Oc2ccc(NS(=O)(=O)c3cccs3)cc2C(=O)N([C@H](C)CO)C[C@@H]1C	-2	-6	-24	/	-4	/
O=C(c1ccc(Sc2cccc(Cl)c2)c([N+](=O)[O-])c1)N1CCN(c2ccccn2)CC1	15	14	20	4	41*	21
Cc1csc2c(N3CCN(C(=O)Nc4ccc(OC(F)(F)F)cc4)CC3)ncnc12	35	27	46	6	31	/
O=C(ON=C1CCN(S(=O)(=O)c2ccccc2)CC1)c1ccccc1	30	-18	39	5	58*	56*
COc1ccc(-c2csc3ncnc(N4CCN(C(=O)c5ccco5)CC4)c23)cc1	25	13	32	/	35	/
O=C(Oc1c(CN2CCOCC2)cc(Cl)c2cccnc12)c1ccc(F)cc1	38	29	39	5	38	/
O=C(Nc1ccc([N+](=O)[O-])cc1)N1CCN(C(=O)C2CCCO2)CC1 (stereo not given)	3	3	-6	7	-11	/
Cc1ccc(S(=O)(=O)Nc2cccnc2Oc2ccc(Cl)cc2)cc1	22	24	46	-8	10	/
CC(=O)Nc1ccc(OS(=O)(=O)c2c(C)cc(C)cc2C)cc1	33	14	41	-5	46*	31*
COc1ccc(Cn2cc3c(-c4ccc(F)cc4)nnc-3c3cc(OC)c(OC)cc32)cc1	8	3	12	23	7	/
Cc1cc(-c2ccccc2)nc(N/N=C/c2ccccc2)n1	37	42	37	13	41*	18
COc1ccc(/C=C/C(=O)OCC(=O)N2CCCCCC2)c(OC)c1	-12	24	14	/	-9	/
COc1ccc(C(Nc2ccccn2)c2c(NC(=O)c3ccco3)sc(C)c2C)cc1 (stereo not given)	38	13	47	30	41*	26
Oc1c(CN2CCN(c3ccccn3)CC2)cc(Cl)c2cccnc12	25	37	46	79*	52*	19
Cc1cc(C)n(-c2ccc(C(=O)OCn3nnc4ccccc4c3=O)cc2)n1	27	18	41	-2	49*	42*
O=C(Nc1cc(C(F)(F)F)ccc1N1CCOCC1)C1=COCCO1	4	28	6	/	13	/
CCOc1ccc(C(=O)CN2CCN(S(=O)(=O)c3ccc(OC)cc3)CC2)cc1	23	25	48	13	42*	42*
CCOC(=O)c1ccc(OCCOc2cccc(C)c2)cc1	-19	21	11	12	-31	/
Clc1ccc2ncc(-c3nnnn3-c3ccccc3)c(-c3ccccc3)c2c1	30	8	48	11	44*	36*
N/C(=N\OC(=O)C(c1ccccc1)c1ccccc1)c1cccnc1	-8	4	19	6	41*	8
CCCOc1ccc(/C=C/c2c([N+](=O)[O-])c(=O)n(C)c(=O)n2C)cc1	4	41	-9	/	-1	/
Cn1c(N)c(C(=O)COC(=O)C2CCCC2)c(=O)n(C)c1=O	-1	-9	5	6	4	/
CCOC(=O)c1sc(NC(=O)C(C)(C)C)cc1C	31	27	33	36	34	/
CCOC(=O)C1CCCN(C(=O)c2sc3nc(-c4ccccc4)cn3c2C)C1 (stereo not given)	22	-5	30	3	7	/
OCC#CCSc1nnc(-c2ccc(Br)cc2)o1	35	11	14	/	16	/
CCC(=O)NC(c1ccc(OC)c(OC)c1)c1cc(Cl)c2cccnc2c1O (stereo not given)	/	/	/	3	/	/
